The panel holds about 83,000 compounds, 20% with a hit somewhere; the sample as a whole holds those more often.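 Step 1: grow cells in 96-well plates. Step 2: add test compound at a single concentration. Step 3: incubate 48 h. Step 4: record percent growth.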 The source made the active and inactive calls. The calls were made as follows: active = growth percent below 10; inactive = the rest.
Experiments:
Experiment in all cases: NCI-60 one-dose screen, 48 h (100 = growth as untreated, 0 = no growth, -100 = all killed)
Details in all cases: 10 µM unless noted
HCT-15 colon = system: HCT-15 colon
HT29 colon = system: HT29 colon
SNB-75 CNS = system: SNB-75 CNS
PC-3 prostate = system: PC-3 prostate
SK-MEL-5 melanoma = system: SK-MEL-5 melanoma
UACC-62 melanoma = system: UACC-62 melanoma
LOX IMVI melanoma = system: LOX IMVI melanoma
SK-MEL-28 melanoma = system: SK-MEL-28 melanoma
SK-MEL-2 melanoma = system: SK-MEL-2 melanoma
SN12C renal = system: SN12C renal
UO-31 renal = system: UO-31 renal
TK-10 renal = system: TK-10 renal
ACHN renal = system: ACHN renal
CAKI-1 renal = system: CAKI-1 renal
CCRF-CEM leukemia = system: CCRF-CEM leukemia
MOLT-4 leukemia = system: MOLT-4 leukemia
SNB-19 CNS = system: SNB-19 CNS
U251 CNS = system: U251 CNS
EKVX NSCLC = system: EKVX NSCLC
A498 renal = system: A498 renal

Measured: growth

CCCCC(=O)N/N=C/c1cc(I)cc(I)c1O
inactive: HCT-15 colon 15.6% | HT29 colon 56.2% | SNB-75 CNS 62.8% | PC-3 prostate 47% | SK-MEL-5 melanoma 78.9% | UACC-62 melanoma 38.8% | LOX IMVI melanoma 38.9% | SK-MEL-28 melanoma 58.8% | SK-MEL-2 melanoma 64.3% | SN12C renal 56.3% | UO-31 renal 34.9% | TK-10 renal 49.3% | ACHN renal 23.6% | CAKI-1 renal 21.6% | CCRF-CEM leukemia 14.9% | MOLT-4 leukemia 28.2%

COc1cc2cc(Oc3ccc(NC(=O)Nc4ccc(Cl)c(C(F)(F)F)c4)cc3)c(C)nc2cc1OCCN1CCCCC1
inactive: UACC-62 melanoma 72.6% | SK-MEL-2 melanoma 95.3% | EKVX NSCLC 15.8% | CAKI-1 renal 15.4% | A498 renal 64.2%
active: HCT-15 colon -81.8% | HT29 colon -68% | SNB-19 CNS -51.7% | U251 CNS -76.4% | PC-3 prostate -55.3% | SK-MEL-5 melanoma -76.1% | LOX IMVI melanoma -97.1% | SK-MEL-28 melanoma -86% | SN12C renal -84.7% | UO-31 renal -90.1% | ACHN renal -100% | CCRF-CEM leukemia 3.86% | MOLT-4 leukemia -37.2%

O=C1CCC(N2Cc3c(C#CCCCNC(=O)c4cc5c(o4)C(=O)c4ccccc4C5=O)cccc3C2=O)C(=O)N1 (stereo not drawn)
active: HT29 colon -15.4% | SNB-19 CNS -8.73% | U251 CNS -27.7% | PC-3 prostate 4.79% | SK-MEL-5 melanoma -99.2% | UACC-62 melanoma -84.4% | LOX IMVI melanoma -88.3% | SK-MEL-28 melanoma -22.9% | SK-MEL-2 melanoma -26.6% | SN12C renal -92.2% | MOLT-4 leukemia 8.52%
inactive: HCT-15 colon 76% | EKVX NSCLC 64.4% | UO-31 renal 86.4% | TK-10 renal 101% | ACHN renal 71.7% | CAKI-1 renal 78.7% | CCRF-CEM leukemia 12.3%

O=C1OCC2=C1C(c1ccc3c(c1)OCO3)CC(=O)N2c1cccc(Cl)c1 (stereo not drawn)
inactive: HCT-15 colon 101% | HT29 colon 97.5% | SNB-19 CNS 93% | U251 CNS 99.9% | PC-3 prostate 102% | UACC-62 melanoma 102% | LOX IMVI melanoma 98% | SK-MEL-28 melanoma 101% | SK-MEL-2 melanoma 103% | EKVX NSCLC 96.3% | SN12C renal 95.9% | UO-31 renal 85.1% | TK-10 renal 99.6% | ACHN renal 103% | CAKI-1 renal 90.2% | A498 renal 84.6% | CCRF-CEM leukemia 90.9% | MOLT-4 leukemia 95.2%

CCSc1nnc2c3cc(Br)ccc3n(C)c2n1
inactive: HCT-15 colon 96.7% | SNB-75 CNS 92.6% | SNB-19 CNS 109% | U251 CNS 101% | PC-3 prostate 81% | UACC-62 melanoma 103% | LOX IMVI melanoma 96% | SK-MEL-28 melanoma 123% | SK-MEL-2 melanoma 97.8% | SN12C renal 102% | ACHN renal 90.8% | CAKI-1 renal 80.9% | A498 renal 91.5% | MOLT-4 leukemia 107%

Cn1c2c(cc(S(=O)(=O)c3ccccc3)c1=O)CCc1c-2cnn1-c1ccccc1Cl
active: UO-31 renal -16% | ACHN renal -31%
inactive: HCT-15 colon 95.9% | SNB-75 CNS 92.5% | SNB-19 CNS 96.2% | PC-3 prostate 93.5% | SK-MEL-5 melanoma 105% | UACC-62 melanoma 93.4% | SK-MEL-28 melanoma 104% | SK-MEL-2 melanoma 105% | SN12C renal 97.8% | TK-10 renal 122% | CAKI-1 renal 54.7% | A498 renal 86.5% | CCRF-CEM leukemia 96.4% | MOLT-4 leukemia 90.7%

O=C1NC(=O)C(CSc2ccccc2)(c2ccccc2)N1 (stereo not drawn)
inactive: HCT-15 colon 119% | SNB-75 CNS 83.9% | U251 CNS 96.7% | PC-3 prostate 88.9% | SK-MEL-5 melanoma 92.6% | UACC-62 melanoma 101% | LOX IMVI melanoma 89.6% | SK-MEL-28 melanoma 112% | EKVX NSCLC 110% | SN12C renal 103% | UO-31 renal 88.9% | ACHN renal 101% | CAKI-1 renal 87.7% | A498 renal 122% | CCRF-CEM leukemia 97.1% | MOLT-4 leukemia 97.8%

Cn1c2c(cc(S(=O)(=O)c3ccccc3)c1=O)CCc1c-2cnn1-c1cccc(Cl)c1
active: UO-31 renal -84.5% | ACHN renal -87.9% | CAKI-1 renal -58%
inactive: HCT-15 colon 96.7% | SNB-75 CNS 76.4% | SNB-19 CNS 97% | PC-3 prostate 83.1% | UACC-62 melanoma 84.6% | LOX IMVI melanoma 93.4% | SK-MEL-28 melanoma 94.7% | SK-MEL-2 melanoma 107% | SN12C renal 90.3% | TK-10 renal 86.5% | A498 renal 71.4% | CCRF-CEM leukemia 90.9% | MOLT-4 leukemia 86.2%

Clc1ccc2c(c1)C[C@H]1C[C@@H](c3cccs3)N2O1
inactive: HCT-15 colon 97.2% | SNB-75 CNS 101% | SNB-19 CNS 114% | U251 CNS 93.7% | PC-3 prostate 91.6% | SK-MEL-5 melanoma 99.5% | UACC-62 melanoma 105% | LOX IMVI melanoma 93.2% | SK-MEL-28 melanoma 110% | SK-MEL-2 melanoma 113% | EKVX NSCLC 83.2% | SN12C renal 106% | UO-31 renal 93.4% | TK-10 renal 104% | ACHN renal 104% | CAKI-1 renal 94.4% | A498 renal 77.1% | MOLT-4 leukemia 89.3%

Brc1ccc(SCN(CSc2ccc(Br)cc2)Cc2ccccc2)cc1
active: LOX IMVI melanoma -15.5% | CCRF-CEM leukemia 4.88%
inactive: HCT-15 colon 78.8% | SNB-75 CNS 66.4% | SNB-19 CNS 84.2% | PC-3 prostate 26.4% | UACC-62 melanoma 92% | SK-MEL-28 melanoma 101% | SK-MEL-2 melanoma 94.6% | UO-31 renal 39% | TK-10 renal 113% | ACHN renal 87.3% | CAKI-1 renal 73% | A498 renal 56.3% | MOLT-4 leukemia 17%

CN1CCc2c(Sc3ccc(C(=O)NO)cc3)c3ccccc3n2C1
inactive: HCT-15 colon 75.6% | SNB-75 CNS 25.8% | SNB-19 CNS 53.4% | U251 CNS 23.8% | PC-3 prostate 20.8% | UACC-62 melanoma 38.9% | LOX IMVI melanoma 11.6% | SK-MEL-28 melanoma 14.7% | SK-MEL-2 melanoma 39.6% | SN12C renal 59.4% | UO-31 renal 62.8% | ACHN renal 64.6% | CAKI-1 renal 78.8% | A498 renal 28.6%
active: CCRF-CEM leukemia 3.13% | MOLT-4 leukemia 6.7%

COc1ccc(-c2c(-c3cc4c(c(OC)c3OC)OCO4)noc2N)cc1
inactive: HCT-15 colon 27% | SNB-75 CNS 22.8% | SNB-19 CNS 40.6% | U251 CNS 32.4% | PC-3 prostate 12.2% | SK-MEL-5 melanoma 16.5% | UACC-62 melanoma 37.5% | LOX IMVI melanoma 43.7% | SK-MEL-28 melanoma 49.7% | SK-MEL-2 melanoma 63% | EKVX NSCLC 40.5% | SN12C renal 44.4% | UO-31 renal 57.4% | TK-10 renal 66.3% | CAKI-1 renal 37.6% | A498 renal 35.8% | CCRF-CEM leukemia 11.7% | MOLT-4 leukemia 36.6%

COc1ccc(/C=N/NC(=O)c2cnn(CC(O)Cc3ccccc3)c2N)cc1OC1CCCC1 (stereo not drawn)
inactive: HCT-15 colon 77.6% | SNB-75 CNS 74.2% | SNB-19 CNS 92.3% | U251 CNS 85.6% | PC-3 prostate 69.9% | SK-MEL-5 melanoma 62.7% | UACC-62 melanoma 82.8% | SK-MEL-28 melanoma 107% | SK-MEL-2 melanoma 108% | SN12C renal 95.4% | UO-31 renal 92.1% | TK-10 renal 99.4% | ACHN renal 87.5% | CAKI-1 renal 77.9% | CCRF-CEM leukemia 70.9% | MOLT-4 leukemia 66.6%

c1ccc2c(c1)oc1cc3c(cc12)nnc1cccn13
inactive: HCT-15 colon 104% | SNB-75 CNS 91.7% | SNB-19 CNS 108% | U251 CNS 97.2% | PC-3 prostate 100% | SK-MEL-5 melanoma 98.2% | UACC-62 melanoma 106% | LOX IMVI melanoma 112% | SK-MEL-28 melanoma 116% | EKVX NSCLC 80.9% | SN12C renal 103% | UO-31 renal 64.9% | TK-10 renal 122% | ACHN renal 99.8% | CAKI-1 renal 91.1% | A498 renal 111% | CCRF-CEM leukemia 109% | MOLT-4 leukemia 108%

COc1nc2c(cc1S(=O)(=O)c1ccccc1)CCc1c-2cnn1-c1ccccc1Cl
inactive: HCT-15 colon 51.5% | SNB-75 CNS 50.9% | SNB-19 CNS 64.5% | PC-3 prostate 35.9% | UACC-62 melanoma 60% | LOX IMVI melanoma 78% | SK-MEL-28 melanoma 85.2% | SK-MEL-2 melanoma 92.2% | SN12C renal 59% | UO-31 renal 40.2% | TK-10 renal 42.2% | ACHN renal 62.5% | CAKI-1 renal 49.9% | CCRF-CEM leukemia 60.8% | MOLT-4 leukemia 42.9%
active: A498 renal -1.8%

Cn1c2ccccc2c2nn(Cc3ccccc3)c(=O)nc21
inactive: HCT-15 colon 94.6% | SNB-75 CNS 77% | SNB-19 CNS 106% | U251 CNS 106% | PC-3 prostate 99.4% | UACC-62 melanoma 108% | LOX IMVI melanoma 102% | SK-MEL-28 melanoma 126% | SK-MEL-2 melanoma 103% | UO-31 renal 75.1% | ACHN renal 88.5% | CAKI-1 renal 94.7% | A498 renal 104% | MOLT-4 leukemia 105%

COc1ccc(OC)c(/C=C2\Oc3cc(O)ccc3C2=O)c1
inactive: HCT-15 colon 75% | SNB-75 CNS 88.6% | SNB-19 CNS 95.5% | U251 CNS 89.5% | PC-3 prostate 95.5% | SK-MEL-5 melanoma 92.4% | UACC-62 melanoma 89% | LOX IMVI melanoma 88.6% | SK-MEL-28 melanoma 88.5% | SK-MEL-2 melanoma 98.6% | EKVX NSCLC 91.4% | SN12C renal 85.8% | UO-31 renal 60.3% | TK-10 renal 103% | ACHN renal 68.3% | CAKI-1 renal 93.7% | CCRF-CEM leukemia 96.1% | MOLT-4 leukemia 100%

CC(=O)N(CC(O)CO)c1c(I)c(C(=O)NCCO)c(I)c(C(=O)NCC(O)CO)c1I (stereo not drawn)
inactive: HCT-15 colon 96.4% | SNB-75 CNS 95.6% | SNB-19 CNS 106% | U251 CNS 100% | PC-3 prostate 81.3% | SK-MEL-5 melanoma 91.7% | UACC-62 melanoma 111% | SK-MEL-28 melanoma 112% | SK-MEL-2 melanoma 95.8% | EKVX NSCLC 105% | UO-31 renal 69.3% | TK-10 renal 114% | ACHN renal 103% | CAKI-1 renal 99.3% | A498 renal 110% | CCRF-CEM leukemia 93.4% | MOLT-4 leukemia 84.3%
